Pf Dd2 inh = qHTS Primary assay for Inhibitors of Plasmodium falciparum Dd2 growth in vitro | P. falciparum Dd2 growth, SYBR Green, 72 h | Potency, µM (highest dose often 28.9 µM), usual class: inhibitors | hit rate 4.3% among 120,000 | AID 1347417, 2020; active = well fitted inhibition curve with a large enough effect; also: nearly all actives have a fitted effect of over 65% in size
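Readout: SYBR Green fluorescence, 485 nm excitation, 535 nm emission, after ~16 h lysis at 37C. Before that, Dd2-infected red cells (2.5% hematocrit) grew 72 h with compound, 29 uM top final concentration.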
Each line names hits and unclear results; the compound was inactive in the other large screens. Many of the other results were omitted from the sample, so hits are more common in it than they were.

C[S+](=O)([O-])N1CCC2(CC1)CC(c1ccccc1)=NO2	none
CCCCN(CCCC)CCCNC(=O)c1cc(-c2ccc(Cl)s2)nc2ccccc12	Pf Dd2 inh 5.6µM
O=C(Cc1cccc(C(F)(F)F)c1)N1CCCc2ncc(C(=O)N3CCC[C@@H]3c3ccc(F)cc3)cc21	none
Cc1ccc(-c2noc([C@@H]3CCCN3C(=O)c3ccc4c(c3)OCO4)n2)cc1	none
CCOC(=O)c1ccc2c(c1)[C@@H]1C=CC[C@@H]1[C@H](c1cccc(OC)c1OC)N2	Pf Dd2 inh 0.447µM
N#Cc1ccc(O[C@@H]2CCOC[C@H]2NC(=O)CCCn2cncn2)cc1	none
O=C(c1ccc(F)c(F)c1)N1CCN(C(=O)c2nnn3c2COC(c2ccccc2)C3)CC1 (centres undefined)	none
CCCCOc1ccc(C2=NC(c3cccs3)=Nc3ccc(OC)cc3N2)cc1	none
O=C1NCCCCCN(Cc2cccnc2)[C@H]2CCC[C@@H]12	none
O=C1NC2(CCCN(Cc3ccc(OC(F)(F)F)cc3)C2)COc2ccccc21 (centres undefined)	none
Cc1ccc(CCNC(=O)c2ccc3c(Cl)c4c(nc3c2)CCCC4)cc1	none
CCOc1ccccc1NC(=O)N1c2ccccc2CC1c1noc(C(C)C)n1 (centres undefined)	none
Cn1c(CN2CCN3C(=O)NC[C@H]3C2)nc2ccccc21	none
COc1ccc(CN2CCN(Cc3cc(=O)oc4cc(C)ccc34)CC2)c(OC)c1OC	none
CCN1CCC(N(Cc2ccc(F)cc2)C(=O)Nc2ccc(C)c(F)c2)CC1	Pf Dd2 inh 11µM
COc1ccccc1Cc1nc2ccccc2nc1SCC(=O)N1CCCCC1	none
CCN1c2cc(C(=O)NCc3ccncc3)ccc2C(=O)N2CCCCCC21 (centres undefined)	none
CCn1cc(S(=O)(=O)c2cc(C)cc(C)c2)c(=O)c2cc(F)c(N3CCCCC3)cc21	none
O=C(Nc1ccc(F)c(Cl)c1)N1CCCC(Cn2c(C3CC3)nc3cccnc32)C1 (centres undefined)	none
Cc1ccccc1CNC(=O)C1CCN(c2nnc(C)c3c(C)n(-c4ccccc4)nc23)CC1	none
COc1ccc(C(=O)CN2C(=O)N(c3cc(C)ccc3C)S(=O)(=O)c3ccccc32)cc1	none
COc1cccc(C(=O)Nc2ccc3ncnc(N4CCCCC4)c3c2)c1	none
COc1ccc(-c2cc3ccc(O)c(CN4CCOCC4)c3oc2=O)cc1	Pf Dd2 inh 11.2µM
Cc1nc(-c2c3n(c(=O)n(CC(=O)NCc4ccccc4)c2=O)CCCC3)no1	none
CCC(c1cccs1)N1C(=O)[C@H]2CN(S(=O)(=O)c3ccc(F)c(C)c3)C[C@H]2C1=O (some centres undefined)	none
CCCS(=O)(=O)N1CCC(Oc2ccc(-c3noc(C(C)C)n3)cc2)C1 (centres undefined)	none
Cn1ccnc1CNC(=O)C[C@@H]1C[C@H]2O[C@H](CNC(=O)NC3CCC3)[C@@H](O)[C@H]2O1	none
O=C1CCN(C(=O)C2CCCC2)CCCC(c2nc(-c3ccccc3)no2)CCN1 (centres undefined)	none
O=C(CC1CCCCC1)N1CCC2(CC1)CC(N1CCN(c3ccccn3)CC1)CCO2 (centres undefined)	none
Cc1cc(C)n(CC(=O)N[C@@H]2CN(C)C[C@H]2CN(C)C)n1	none
O=C(NC1CCCCCC1)C1CCN(C(=O)c2ncn3c2COC(c2ccc(Cl)cc2)C3)CC1 (centres undefined)	none
CCN1CCN(Cc2c(O)ccc3cc(-c4ccc(OC)cc4)c(=O)oc23)CC1	Pf Dd2 inh 5.62µM
O=C(Nc1ccc(Oc2ccccc2)cc1)O[C@@H]1CO[C@H]2[C@@H]1OC[C@@H]2NC(=S)Nc1ccccc1	none
O=C(CCNc1c(-c2cccc(F)c2)nc2cnccn12)NCc1ccccc1	none
CC1=C[C@@H](CNC(=O)c2ccccn2)[C@H](C(C)C)C[C@H]1CC(=O)N1CCN(C)CC1	Pf Dd2 inh 11µM
CN(C)c1ccc2ncc(Nc3ccccc3)n2n1	none
Cc1ccc(C(=O)Nc2nc3n(n2)C(c2ccc(F)cc2)C=C(c2ccccc2)N3)cc1 (centres undefined)	Pf Dd2 inh 6.3µM
CC(=O)N[C@@H]1CN(Cc2ccc(F)c(Br)c2)C[C@H]1CO	none
CCOc1ccc(NC(=O)CCn2ccn3nc4c(c3c2=O)CCCC4)cc1	none
CN(c1ccccc1)c1ccc2ncn(C3CC3)c(=O)c2n1	none
CC(C)C[C@@H]1N[C@H](C(=O)NCc2ccccc2)Cc2cn(Cc3cccnc3)c3cccc1c23	none
O=C1Nc2cc(Cl)ccc2C(=O)N2C[C@H](O)C[C@@H]12	none
CC(C)CNC(=O)c1cc(C2CC2)nc2c1c(C1CCCN1)nn2-c1ccccc1 (centres undefined)	Pf Dd2 inh 4.47µM
COc1ccccc1Nc1c2c(nc3ccc(NC(=O)c4ccc(N(C)C)cc4)cc13)CCCC2	Pf Dd2 inh 5.6µM
COC(=O)c1cn([C@H]2CO[C@H]3[C@@H]2OC[C@H]3OC(=O)Nc2ccccc2)nn1	none
COc1ccc(-c2cc(N3CCC(NC(=O)c4cccc(C#N)c4)CC3)n[nH]2)cc1	none
COc1cc(OC)cc(C(=O)Nc2ccc3nc4c(c(Nc5ccc(OC)c(OC)c5)c3c2)CCCC4)c1	none
O=C(NCCc1ccccc1)N1CCC2(CC1)CC(N1CCOCC1)CCO2 (centres undefined)	none
CN1CCc2c(sc(NC(=O)CSc3ccc(F)cc3)c2-c2nc3ccccc3s2)C1	Pf Dd2 inh 13µM
CCCN(CC1CCOC1)S(=O)(=O)c1ccc(Cl)cc1C (centres undefined)	none
O=c1[nH]c(C2CCN(Cc3ccc(C(F)(F)F)cc3)CC2)nn1Cc1ccccc1	none
COc1ccc2c(c1)CN(C(=O)N1CCOCC1)CC[C@H]1COC(=O)N21	none
O=S(=O)(c1ccccc1C(F)(F)F)N1CCC2(CCCNC2)C1 (centres undefined)	Pf Dd2 inh 7.9µM
COc1ccc2nc(N(Cc3cccnc3)C(=O)CCc3ccccc3)sc2c1	Pf Dd2 inh 1µM
COCCOC1CCOC2(CCN(C(=O)NCc3ccc(C)cc3)CC2)C1 (centres undefined)	none
F[C@@H]1CN(Cc2ccc(C(F)(F)F)cc2)C[C@@H]1OCc1nc2ccccc2[nH]1	none
COCCOC1CCOC2(CCN(C(=O)c3ccccc3)CC2)C1 (centres undefined)	none
CCOC(=O)c1ccc(NC(=O)CC2Sc3ccc(C(F)(F)F)cc3NC2=O)cc1 (centres undefined)	none
COc1cccc(N2C(=O)NC(=NC3CCCCC3)C23CCN(CC2CCCCC2)C3)c1 (centres undefined)	none
Cc1cc(S(=O)(=O)N2CCC(CC(=O)NCc3ccccc3)C2)ccc1F (centres undefined)	none
Cc1ccc(C2Cn3nnc(C(=O)N4CCC(C(=O)Nc5ccccc5)CC4)c3CO2)cc1 (centres undefined)	none
COc1cccnc1C(=O)N1CCC(N2CCCC(C(=O)N3CCCC3)C2)CC1 (centres undefined)	none
O=C(C1CC(=O)N(C2CC2)C1)N1CCC(Oc2ccccc2Cl)CC1 (centres undefined)	none
CN1CCCCCCN(Cc2cccnc2)[C@H]2CCC[C@H]2C1=O	none
CC(C)CC(=O)Nc1cccc(-c2nc3ccccc3[nH]2)c1	none
COc1cc(Cl)c(C)cc1NC(=O)Cn1cc(S(=O)(=O)N2CCN(c3ccccc3F)CC2)c2ccccc2c1=O	Pf Dd2 inh 11µM
CC(C)C[C@@H]1N[C@H](C(=O)NCC2CC2)Cc2cn(Cc3ccccn3)c3cccc1c23	none
O=C(CCC[C@@H]1[C@H]2CCCN3CCC[C@@H](CN1Cc1cccnc1)[C@@H]23)N1CCN(C2CCCC2)CC1	none
Cc1ccc(NC(=O)C2CCCN(c3ncnc4c3nc3n4CCCCC3)C2)cc1F (centres undefined)	none
CS(=O)(=O)N1CCC(C2CCN(Cc3cccs3)C2)CC1 (centres undefined)	Pf Dd2 inh 12.6µM
O=C1CCN(S(=O)(=O)c2ccccc2)CCCN(C(=O)Nc2ccccc2F)CCN1	none
CCn1cc(S(=O)(=O)c2ccccc2)c(=O)c2cc(C)ccc21	none
